Reference: PubChem BioAssay AID651815 (National Center for Advancing Translational Sciences (NCATS), 2012)
Among all 2,100 compounds or so, about 1,100 (52%) were called active. Inconclusive results (about 29%) are left out. Calls come from the whole dose curve; as a rule, active = well fitted inhibition curve with a large enough effect; inconclusive = small, poorly fitted or top-dose-only effect; inactive = no such curve, though single readings can be large or run the other way. So high a share suggests a set chosen from earlier hits. The list shows a part of the results.

Biological target: DNA dC->dU-editing enzyme APOBEC-3F (Homo sapiens) (UniProt Q8IUX4)
Assay: qHTS for inhibitors of Vif-A3F interactions: Cherry picks counterscreen; note: nearly all actives have a fitted effect of over 65% in size
Settings: HeLa A3F-eYFP/Vif cells, eYFP fluorescence, 24 h; series mostly up to 46.1 µM; activity, negative = inhibitor: at the top concentration
How it was run: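 Rescue of Vif-driven A3F-eYFP degradation read as cellular eYFP fluorescence after 24 h compound exposure (several concentrations) in stable HeLa cells; MG132 (2 mM stock) as positive control.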
% is set by controls: 0 for no effect and ±100 for the full control effect; potency is the fitted concentration of half-maximal effect.

Sequence of DNA dC->dU-editing enzyme APOBEC-3F (Homo sapiens) (Q8IUX4 whole entry, looked up): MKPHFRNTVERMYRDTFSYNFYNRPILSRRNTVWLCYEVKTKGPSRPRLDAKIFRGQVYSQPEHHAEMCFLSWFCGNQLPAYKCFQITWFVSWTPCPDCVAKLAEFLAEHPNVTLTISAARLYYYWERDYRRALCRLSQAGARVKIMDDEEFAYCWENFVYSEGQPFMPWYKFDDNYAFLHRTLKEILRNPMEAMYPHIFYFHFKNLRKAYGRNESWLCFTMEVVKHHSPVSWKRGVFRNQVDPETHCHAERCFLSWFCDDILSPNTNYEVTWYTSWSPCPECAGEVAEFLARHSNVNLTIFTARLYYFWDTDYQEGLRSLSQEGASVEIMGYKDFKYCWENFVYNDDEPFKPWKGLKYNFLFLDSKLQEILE

Structure (SMILES)	activity, negative = inhibitor	Potency
COc1ccc(OC)c(-c2cc(-c3cccnc3)nc(N)c2C#N)c1	–	3.53 µM (active)
O=C(N/N=C/c1ccco1)c1cc(-c2ccncc2)nc2ccccc12	–	6.27 µM (active)
COc1ccccc1NC(=O)Cc1ccc(-c2ccccc2)cc1	-0.174% (inactive)	–
O=C(NC1CC1)c1cccc2c1C(=O)c1ccc(N3CCC(Cc4ccccc4)CC3)cc1S2(=O)=O	–	18.4 µM (active)
COc1ccc2c(c1)/C(=C/c1cc(OC)c(OC)c(OC)c1)C(=O)N2	–	2.23 µM (active)
O=C(N/N=C/c1cccc2ccccc12)c1n[nH]c2c1CCCC2	–	1.98 µM (active)
CN(C)c1ccc2nc3c(=O)[nH]c(=O)nc-3n(CC(O)C(O)C(O)CO)c2c1 (stereo not drawn)	–	6.51 µM (active)
Cc1ccc(N=C2NC(=O)/C(=C/c3cn(C)c4ccccc34)S2)cc1C	–	15.8 µM (active)
CN(C)c1ccc(/C=C/c2nc3ccccc3c(=O)n2CCO)cc1	–	23.1 µM (active)
COC(=O)c1sc(N)c(C(=O)OC)c1COC(=O)c1c(C)noc1C	–	4.44 µM (active)
Cc1[nH]c2ccccc2c1/C=C/c1ccnc2ccccc12	–	3.26 µM (active)
CCN1C(=O)/C(=C/c2ccc(N3CCCC3)cc2)NC1=S	–	20.6 µM (active)
Cc1ccc(S(=O)(=O)c2cc3ccccc3oc2=Nc2ccc3c(c2)OCO3)cc1	-12.3% (inactive)	–
O=C(CC1CC2CCC1C2)Nc1nc(-c2ccccn2)cs1 (stereo not drawn)	17.2% (inactive)	–
CO/N=C\CC(=O)Nc1ccc(Oc2ccccc2)cc1	–	1.98 µM (active)
Cc1ccc(C(=O)NCCn2c(N)c(C#N)c3nc4ccccc4nc32)cc1	–	18.4 µM (active)
CC(=O)Nc1cccc(-c2ccnc3c2CC(C)(C(=O)NCc2cccs2)O3)c1 (stereo not drawn)	–	4.44 µM (active)
O=C(c1ccc(CS(=O)c2ccccc2Cl)o1)N1CCN(c2ccccc2F)CC1 (stereo not drawn)	–	1.84 µM (active)
S=C(NCCSCc1ccc(Cl)cc1)Nc1ccccc1	-10.3% (inactive)	–
COc1ccc2ccccc2c1C1NC(=O)c2ccccc2N1 (stereo not drawn)	–	4.98 µM (active)
COc1cc2cc(-c3ccc(OC)c(OC)c3C)nc(N)c2cc1OC	–	1.77 µM (active)
CCOC1=C2CN(S(=O)(=O)c3ccc(C)cc3)[C@H](c3cccc4ccccc34)C[C@H]2C(C#N)(C#N)C(C#N)(C#N)C1	-5.71% [at 36.9 µM] (inactive)	–
COc1ccccc1NC(=O)c1sc2ncn(CC(=O)Nc3ccccc3)c(=O)c2c1C	–	20.6 µM (active)
O=C1/C(=C/c2c[nH]c3ccccc23)CCC/C1=C\c1c[nH]c2ccccc12	–	23.1 µM (active)

Structure (SMILES)	activity, negative = inhibitor	Potency
CCCn1c(C2CCCN2c2nc(-c3cccc(Br)c3)cs2)nc2ccccc21 (stereo not drawn)	8.29% (inactive)	–
C[C@@H]1O[C@@H](O[C@@H]2C(=O)c3c(O)cc(O)cc3O[C@H]2c2ccc(O)c(O)c2)[C@H](O)[C@H](O)[C@H]1O	4.26% [at 36.9 µM] (inactive)	–
CC(C)OC(=O)c1c2c(n3ccccc13)C(=O)c1ccccc1C2=O	–	8.2 µM (active)
CN[C@H]1CCc2cc(OC)c(OC)c(OC)c2-c2ccc(N(C)CC(OC)OC)c(=O)cc21	–	2.8 µM (active)
C=C1C(=O)O[C@H]2C1CC[C@@](C)(O)C13C=CC(C)(C21)C1(C3)C(=O)O[C@@H]2C3C(C)=CCC3[C@](C)(O)C[C@H](OC(C)=O)C21 (stereo partly drawn)	–	17.7 µM (active)
O=c1[nH]c(-c2cccnc2)nc2sc(-c3ccccc3)cc12	–	4.44 µM (active)
COc1ccc(NC(=S)Nc2ncccc2C)c(OC)c1	-8.96% [at 36.9 µM] (inactive)	–
COc1cc(/C=C(\C#N)c2nc3ccc(C)cc3[nH]2)ccc1OC(C)C	–	20.6 µM (active)
Cc1ccc(/C=N/NC(=O)c2ccc3ccccc3c2)s1	–	2.23 µM (active)
CC(NC(=S)Nc1cccc(C(F)(F)F)c1)C(C)(C)C (stereo not drawn)	-9.15% (inactive)	–
Cc1ccc(/C=N/NC(=O)c2cc(-c3ccccc3)nc3ccccc23)o1	–	14 µM (active)
Cc1nc2c3ccccc3n(Cc3ccccc3F)c2s1	–	17.7 µM (active)
COc1cccc(C2=CC(c3cccs3)n3nnnc3N2)c1 (stereo not drawn)	–	5.59 µM (active)
CCN(CC)c1ccc(/C=C/c2ccncc2)cc1	–	13 µM (active)
COc1ccc2oc(=N)c(C(=O)Nc3ccc(F)cc3)cc2c1	–	7.31 µM (active)
CC[n+]1c(/C=C/N(C)c2ccccc2)oc2ccc(F)cc21	–	17.7 µM (active)
CN(C)c1ccc(/C=C/c2ccnc3ccc(Br)cc23)cc1	–	4.61 µM (active)
CCNC(=S)N/N=C(\C)c1ccc(N2CCOCC2)cc1	-2.23% (inactive)	–
O=C(O)CCCN1C(=O)/C(=C\C(Cl)=C\c2ccccc2)SC1=S	–	7.04 µM (active)
FC(F)(Cl)c1nnc2ccc(Cl)nn12	–	6.27 µM (active)
O=C(Nc1nc2ccc(S(=O)(=O)N3CCCC3)cc2s1)C1CCCCC1	–	4.44 µM (active)
COc1ccc(NC(=O)/C(C#N)=C\C=C\c2ccco2)cc1	–	7.04 µM (active)
COc1ccc(OC)c(NC(=O)Cn2c(=O)n(-c3ccc(Cl)cc3)c(=O)c3c(C)c(C)sc32)c1	–	5.8 µM (active)
O=[N+]([O-])c1ccccc1C1Nc2cccc3cccc(c23)N1	9.7% (inactive)	–
